Experimental findings from PubChem BioAssay (EPA / NIEHS) are described below.

Records with an inconclusive call do not appear. Activity calls are given as the source filed them. The calls were made as follows: active = hit-call score of the fitted dose curve at least 0.9, where 1 is the maximum; inconclusive = response in the unintended direction; inactive = score below 0.9.

For orientation: AC50 means the midpoint of the concentration-response curve, whichever way the signal moves.

For assay [1], the target named is guinea pig Opioid, Kappa 1 Receptor (OpiateK), OPRK1 (gene 100135587) (UniProt P41144). Kind of assay: NVS_GPCR_gOpiateK: NovaScreen (NVS) G Protein-Coupled Receptor Assay for guinea pig Opioid, Kappa 1 Receptor (OpiateK) (AID 2283252).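 Also: radioligand displacement from kappa opioid receptor in guinea pig cerebellar membranes; active means reduced radioligand binding relative to DMSO.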 In outline:
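Radioligand competition binding using guinea pig cerebellum membrane fraction; 2 h exposure; filter radiodetection. Single concentration 25 uM (duplicate), follow-up concentration-response for actives.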

The target of assay [2] is human Adenosine A1 Receptor (AdoRA1), ADORA1 (gene 134) (UniProt P30542). Kind of assay: NVS_GPCR_hAdoRA1: NovaScreen (NVS) G Protein-Coupled Receptor Assay for human Adenosine A1 Receptor (AdoRA1) (AID 2283254). In outline: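 Radioligand binding was run on human cortical membranes, cell-free, with filter-based scintillation counting 1 h after dosing. The primary screen was duplicate at 25 uM, followed by concentration series. Signal loss versus DMSO was fitted positive-direction.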

In assay [3] the target is D(1A) dopamine receptor (Homo sapiens) (UniProt P21728). Kind of assay: NVS_GPCR_hDRD1: NovaScreen (NVS) G Protein-Coupled Receptor Assay for human Dopamine Receptor D1 (DRD1) (AID 2283269). Put shortly:
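Radioligand displacement binding on membranes/protein extracted from HEK293 expressing human D1, cell-free; read 1 h after dosing by filter-based scintillation counting. Primary screen in duplicate at 25 uM, actives followed up in concentration series; signal loss versus DMSO baseline.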

Assay [4] concerns the target human Peripheral-type Benzodiazepine Receptor (PBR), TSPO (gene 706) (UniProt P30536). Kind of assay: NVS_MP_hPBR: NovaScreen (NVS) Membrane Protein Assay for human Peripheral-type Benzodiazepine Receptor (PBR) (AID 2283331).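 Also: hits reduce radioligand binding relative to DMSO baseline.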 In outline: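 Using human colon-derived membranes, this one-endpoint binding test reads radioligand loss by scintillation after 1 h. Screening started at 25 uM in duplicate, with positive and negative controls on every plate, and actives moved to dose series.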

For assay [5], the target named is rat Peripheral-type Benzodiazepine Receptor (PBR), Tspo (gene 24230) (UniProt P16257). Kind of assay: NVS_MP_rPBR: NovaScreen (NVS) Membrane Protein Assay for rat Peripheral-type Benzodiazepine Receptor (PBR) (AID 2283335). Put shortly: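 Single-concentration duplicate screening at 25 uM preceded concentration-series retesting of actives. Binding of a specific radioligand to rat kidney membrane PBR was read by filtration radiodetection after 1 h, with plate-wise positive and negative controls.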

For assay [6], the target named is human Thromboxane A2 Receptor (TXA2), TBXA2R (gene 6915) (UniProt P21731). Kind of assay: NVS_GPCR_hTXA2: NovaScreen (NVS) G Protein-Coupled Receptor Assay for human Thromboxane A2 Receptor (TXA2) (AID 2283282).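 Also: actives reduce bound radioligand signal relative to DMSO baseline.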 Put shortly: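 Screening ran at 25 uM in duplicate, with concentration series for confirmed actives. Each test measures radioligand binding to human platelet protein after 1 h, cell-free, using filter-based scintillation detection of signal loss relative to DMSO.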

Assay [7] deals with human Opioid Receptor Mu (Opiate Mu), OPRM1 (gene 4988) (UniProt P35372). Kind of assay: NVS_GPCR_hOpiate_mu: NovaScreen (NVS) G Protein-Coupled Receptor Assay for human Opioid Receptor Mu (Opiate Mu) (AID 2283290).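 Also: hits lower bound tracer signal versus DMSO meaning displacement of the ligand.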 Put shortly:
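Radioligand displacement binding on membranes from CHO cells expressing the receptor, 2.5 h after dosing, filter-based scintillation counting; loss of signal vs DMSO baseline. Screened in duplicate at 25 uM, actives then run in concentration series.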

The target of assay [8] is Muscarinic acetylcholine receptor M2 (Homo sapiens) (UniProt P08172). Kind of assay: NVS_GPCR_hM2: NovaScreen (NVS) G Protein-Coupled Receptor Assay for human Muscarinic, M2 Receptor (AID 2283273). In outline:
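Radioligand competition binding, cell-free, receptor from CHO; 1 h incubation; scintillation detection. Primary testing at 25 uM in duplicate.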

For assay [9], the target named is human Neurokinin, NK2 Receptor, TACR2 (gene 6865) (UniProt P21452). Kind of assay: NVS_GPCR_hNK2: NovaScreen (NVS) G Protein-Coupled Receptor Assay for human Neurokinin, NK2 Receptor (AID 2283278).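 Also: actives reduce bound radioligand signal relative to DMSO baseline.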 In outline:
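Radioligand binding on membranes from CHO cells expressing receptor, filter-based scintillation read 4 h after dosing. Initial duplicate screen at 25 uM, actives in concentration series; loss of signal versus DMSO.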

Assay [10] concerns the target Sodium channel protein type 1 subunit alpha (Rattus norvegicus) (UniProt P04774). Kind of assay: NVS_IC_rNaCh_site2: NovaScreen (NVS) Ion Channel Assay for rat Sodium Channel, Site 2 (NaCh) (AID 2283322).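 Also: hit means loss of radioligand binding signal relative to DMSO so AC50 marks displacement.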 Put shortly: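 Initial duplicate single-point testing at 25 uM, followed by concentration-response runs for actives. Binding of radioligand to rat forebrain membranes quantified after 1 h via filter-based radiodetection.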

In assay [11] the target is human Endothelin Receptor Type A (ETA), EDNRA (gene 1909) (UniProt P25101). Kind of assay: NVS_GPCR_hETA: NovaScreen (NVS) G Protein-Coupled Receptor Assay for human Endothelin Receptor Type A (ETA) (AID 2283265). Put shortly:
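Binding of radioligand to membrane protein extracted from SH-SY5Y cells was read by filtration and scintillation after 3 h. Compounds were screened at 25 uM in duplicate, with hits followed up in singleton concentration series to 50 uM.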

Assay [12] concerns the target human Orphanin, Opioid Related Nociceptin Receptor 1 (ORL1), OPRL1 (gene 4987) (UniProt P41146). Kind of assay: NVS_GPCR_hORL1: NovaScreen (NVS) G Protein-Coupled Receptor Assay for human Orphanin, Opioid Related Nociceptin Receptor 1 (ORL1) (AID 2283283). In outline: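 Cell-free binding using HEK293-derived receptor protein: radioligand displacement measured by filter scintillation 1 hour after dosing. Primary testing at 25 uM in duplicate, followed by singleton concentration series up to 50 uM; DMSO served as negative control.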

The target of assay [13] is bovine Estrogen Receptor (ER), ESR1 (gene 407238) (UniProt P49884). Kind of assay: NVS_NR_bER: NovaScreen (NVS) Nuclear Receptor Binding Assay for bovine Estrogen Receptor (ER) (AID 2283345).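 Also: actives lower the bound radioligand count which means they displace the ER ligand.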 Put shortly: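 Cell-free radioligand binding with bovine uterine membrane extracts, read 18 hours after dosing by scintillation counting. Loss of signal versus DMSO baseline indicates displacement. Primary screen run in duplicate at 25 uM, actives followed in concentration series.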

The target of assay [14] is rat Adrenergic Receptor, Alpha 2 (Adra2), Non-selective Binding, Adra2a (gene 25083) (UniProt P22909). Kind of assay: NVS_GPCR_rAdra2_NonSelective: NovaScreen (NVS) G Protein-Coupled Receptor Assay for rat Adrenergic Receptor, Alpha 2 (Adra2), Non-selective Binding (AID 2283299). In outline:
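Filter-based scintillation counting of radioligand binding to rat cortical membrane receptors, measured 1.25 hours post-dosing; loss of signal versus DMSO indicates displacement. Initial single-concentration duplicate at 25 uM, then concentration series.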

For assay [15], the target named is rat Neonicotinoid receptor (NNR), Chrna7 (gene 25302) (UniProt Q05941). Kind of assay: NVS_LGIC_rNNR_BungSens: NovaScreen (NVS) Ligand-Gated Ion Channel Assay for rat Neonicotinoid receptor (NNR) (AID 2283315). In outline: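 Rat cortical membrane preparation incubated 2.5 h with tritiated or iodinated radioligand and test chemical. Bound radioactivity was filtered and counted by scintillation, and displacement was analysed against DMSO.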

Assay [16] can be described thus: NVS_IC_rCaBTZCHL: NovaScreen (NVS) Ion Channel Assay for Calcium Channel, Type L, Benzothiazepine Site (CaBTZCHL) (AID 2283337). Put shortly:
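Rat cortical membrane preparation, cell-free. Radioligand displaced by test chemical; 1.5 h incubation; filtration, scintillation count. DMSO = negative control/baseline. Primary: duplicate, 25 uM; secondary: concentration series.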

The target in assay [17] is human Androgen Receptor (AR), AR (gene 367) (UniProt P10275). Kind of assay: NVS_NR_hAR: NovaScreen (NVS) Nuclear Receptor Binding Assay for human Androgen Receptor (AR) (AID 2283332). Put shortly: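 Actives from a duplicate 25 uM single-point screen went on to concentration series. Read-out after 20 h was scintillation counting of displaced radioligand in LnCAP extract, with DMSO as baseline.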

Assay [18] concerns the target Muscarinic acetylcholine receptor M1 (Homo sapiens) (UniProt P11229). Kind of assay: NVS_GPCR_hM1: NovaScreen (NVS) G Protein-Coupled Receptor Assay for human Muscarinic, M1 Receptor (AID 2283270). Put shortly: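 Actives from a duplicate 25 uM single-point screen were retested in concentration series. Binding measured as displacement of a radioligand from CHO-derived receptor preparation, 1 h incubation, filtration and scintillation counting, analysed as signal loss against DMSO.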

D(1A) dopamine receptor (Homo sapiens), sequence (P21728 whole entry, looked up): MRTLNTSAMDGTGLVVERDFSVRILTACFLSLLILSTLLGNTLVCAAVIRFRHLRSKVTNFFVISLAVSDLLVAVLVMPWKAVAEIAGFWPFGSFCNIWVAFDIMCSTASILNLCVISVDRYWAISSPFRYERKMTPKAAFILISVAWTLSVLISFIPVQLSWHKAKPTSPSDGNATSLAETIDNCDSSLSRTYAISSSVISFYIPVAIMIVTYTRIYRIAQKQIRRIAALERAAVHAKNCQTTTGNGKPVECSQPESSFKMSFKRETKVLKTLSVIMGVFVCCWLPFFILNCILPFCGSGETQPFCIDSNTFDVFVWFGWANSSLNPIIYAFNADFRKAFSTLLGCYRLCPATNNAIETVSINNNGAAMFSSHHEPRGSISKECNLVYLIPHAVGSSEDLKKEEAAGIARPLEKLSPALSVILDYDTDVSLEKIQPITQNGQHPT
rat Peripheral-type Benzodiazepine Receptor (PBR), Tspo (gene 24230), sequence (P16257 whole entry, looked up): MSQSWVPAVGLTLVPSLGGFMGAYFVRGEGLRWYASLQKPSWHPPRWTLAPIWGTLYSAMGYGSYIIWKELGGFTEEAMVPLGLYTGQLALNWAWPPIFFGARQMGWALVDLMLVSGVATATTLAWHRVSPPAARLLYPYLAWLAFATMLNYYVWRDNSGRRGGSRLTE
bovine Estrogen Receptor (ER), ESR1 (gene 407238), sequence (P49884 whole entry, looked up): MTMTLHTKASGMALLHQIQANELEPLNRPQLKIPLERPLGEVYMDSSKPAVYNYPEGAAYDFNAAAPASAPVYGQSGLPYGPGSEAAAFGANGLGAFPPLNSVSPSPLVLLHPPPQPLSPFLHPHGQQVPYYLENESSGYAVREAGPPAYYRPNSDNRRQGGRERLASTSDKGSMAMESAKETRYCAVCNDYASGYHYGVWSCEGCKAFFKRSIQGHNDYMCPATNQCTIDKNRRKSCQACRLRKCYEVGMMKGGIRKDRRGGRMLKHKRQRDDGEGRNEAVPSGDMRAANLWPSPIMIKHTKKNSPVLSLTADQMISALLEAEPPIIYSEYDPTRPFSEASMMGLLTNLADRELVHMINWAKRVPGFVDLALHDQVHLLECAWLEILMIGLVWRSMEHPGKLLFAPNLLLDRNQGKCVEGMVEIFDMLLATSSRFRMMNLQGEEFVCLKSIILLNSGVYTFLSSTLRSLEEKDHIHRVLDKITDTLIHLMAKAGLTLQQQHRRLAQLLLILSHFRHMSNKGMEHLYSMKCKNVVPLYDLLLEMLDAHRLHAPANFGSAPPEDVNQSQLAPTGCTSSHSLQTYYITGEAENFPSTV
human Peripheral-type Benzodiazepine Receptor (PBR), TSPO (gene 706), sequence (P30536 whole entry, looked up): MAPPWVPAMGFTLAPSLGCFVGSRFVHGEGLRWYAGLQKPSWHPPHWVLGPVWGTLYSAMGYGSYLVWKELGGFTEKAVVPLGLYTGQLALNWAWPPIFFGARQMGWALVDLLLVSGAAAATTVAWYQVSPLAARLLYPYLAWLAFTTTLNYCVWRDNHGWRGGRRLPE
human Neurokinin, NK2 Receptor, TACR2 (gene 6865), sequence (P21452 whole entry, looked up): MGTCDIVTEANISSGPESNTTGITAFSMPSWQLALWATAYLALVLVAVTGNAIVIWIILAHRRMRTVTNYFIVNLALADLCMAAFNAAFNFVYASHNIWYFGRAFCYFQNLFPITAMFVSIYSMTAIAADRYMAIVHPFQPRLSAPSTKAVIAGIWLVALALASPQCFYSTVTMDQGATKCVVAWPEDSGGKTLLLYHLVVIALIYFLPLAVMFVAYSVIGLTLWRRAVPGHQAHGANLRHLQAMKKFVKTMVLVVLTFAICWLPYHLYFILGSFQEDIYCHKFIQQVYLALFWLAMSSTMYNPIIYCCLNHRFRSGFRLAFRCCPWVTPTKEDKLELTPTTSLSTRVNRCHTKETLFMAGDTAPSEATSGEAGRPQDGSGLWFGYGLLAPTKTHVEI
human Opioid Receptor Mu (Opiate Mu), OPRM1 (gene 4988), sequence (P35372 whole entry, looked up): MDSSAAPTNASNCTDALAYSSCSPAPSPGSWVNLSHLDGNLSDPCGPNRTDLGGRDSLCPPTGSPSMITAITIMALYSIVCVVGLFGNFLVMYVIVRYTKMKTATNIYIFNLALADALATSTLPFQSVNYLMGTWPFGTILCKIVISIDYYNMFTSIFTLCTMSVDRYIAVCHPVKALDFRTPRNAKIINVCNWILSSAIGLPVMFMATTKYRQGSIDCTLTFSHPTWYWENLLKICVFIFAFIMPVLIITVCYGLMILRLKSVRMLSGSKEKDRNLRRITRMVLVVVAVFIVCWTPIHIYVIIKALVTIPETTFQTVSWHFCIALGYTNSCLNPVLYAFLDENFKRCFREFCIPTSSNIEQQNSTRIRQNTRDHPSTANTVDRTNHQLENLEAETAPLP
human Thromboxane A2 Receptor (TXA2), TBXA2R (gene 6915), sequence (P21731 whole entry, looked up): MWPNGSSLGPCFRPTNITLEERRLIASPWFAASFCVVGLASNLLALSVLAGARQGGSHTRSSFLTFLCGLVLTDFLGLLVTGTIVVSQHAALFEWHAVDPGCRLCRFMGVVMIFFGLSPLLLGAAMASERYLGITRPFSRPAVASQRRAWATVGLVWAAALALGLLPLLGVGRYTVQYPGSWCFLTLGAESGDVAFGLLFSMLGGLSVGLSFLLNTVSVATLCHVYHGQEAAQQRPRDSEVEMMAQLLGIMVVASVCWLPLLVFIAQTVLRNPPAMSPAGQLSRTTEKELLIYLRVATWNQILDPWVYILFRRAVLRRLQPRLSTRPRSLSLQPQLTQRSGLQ
guinea pig Opioid, Kappa 1 Receptor (OpiateK), OPRK1 (gene 100135587), sequence (P41144 whole entry, looked up): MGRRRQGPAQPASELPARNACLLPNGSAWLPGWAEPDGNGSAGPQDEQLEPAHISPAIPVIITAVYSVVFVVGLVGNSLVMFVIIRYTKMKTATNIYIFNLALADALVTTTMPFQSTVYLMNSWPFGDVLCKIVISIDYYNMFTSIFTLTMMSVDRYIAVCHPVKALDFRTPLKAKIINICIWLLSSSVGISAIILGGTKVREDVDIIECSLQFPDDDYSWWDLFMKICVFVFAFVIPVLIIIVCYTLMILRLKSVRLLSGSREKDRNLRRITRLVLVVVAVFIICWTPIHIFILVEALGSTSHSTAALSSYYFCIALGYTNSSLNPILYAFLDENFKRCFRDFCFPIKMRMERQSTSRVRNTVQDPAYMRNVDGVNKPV
rat Neonicotinoid receptor (NNR), Chrna7 (gene 25302), sequence (Q05941 whole entry, looked up): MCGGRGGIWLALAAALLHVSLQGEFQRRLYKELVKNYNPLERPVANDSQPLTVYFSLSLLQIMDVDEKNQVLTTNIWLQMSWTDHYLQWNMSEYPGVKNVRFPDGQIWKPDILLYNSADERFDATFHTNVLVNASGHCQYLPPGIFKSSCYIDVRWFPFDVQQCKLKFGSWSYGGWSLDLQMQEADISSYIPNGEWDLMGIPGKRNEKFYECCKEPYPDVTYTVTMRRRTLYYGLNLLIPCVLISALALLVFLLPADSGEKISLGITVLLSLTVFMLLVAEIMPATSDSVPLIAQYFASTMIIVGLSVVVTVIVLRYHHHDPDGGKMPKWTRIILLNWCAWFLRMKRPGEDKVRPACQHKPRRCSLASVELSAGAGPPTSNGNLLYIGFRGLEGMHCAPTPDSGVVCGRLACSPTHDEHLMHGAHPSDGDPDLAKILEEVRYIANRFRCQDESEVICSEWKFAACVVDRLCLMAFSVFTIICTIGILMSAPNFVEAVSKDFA
human Androgen Receptor (AR), AR (gene 367), sequence (P10275 whole entry, looked up): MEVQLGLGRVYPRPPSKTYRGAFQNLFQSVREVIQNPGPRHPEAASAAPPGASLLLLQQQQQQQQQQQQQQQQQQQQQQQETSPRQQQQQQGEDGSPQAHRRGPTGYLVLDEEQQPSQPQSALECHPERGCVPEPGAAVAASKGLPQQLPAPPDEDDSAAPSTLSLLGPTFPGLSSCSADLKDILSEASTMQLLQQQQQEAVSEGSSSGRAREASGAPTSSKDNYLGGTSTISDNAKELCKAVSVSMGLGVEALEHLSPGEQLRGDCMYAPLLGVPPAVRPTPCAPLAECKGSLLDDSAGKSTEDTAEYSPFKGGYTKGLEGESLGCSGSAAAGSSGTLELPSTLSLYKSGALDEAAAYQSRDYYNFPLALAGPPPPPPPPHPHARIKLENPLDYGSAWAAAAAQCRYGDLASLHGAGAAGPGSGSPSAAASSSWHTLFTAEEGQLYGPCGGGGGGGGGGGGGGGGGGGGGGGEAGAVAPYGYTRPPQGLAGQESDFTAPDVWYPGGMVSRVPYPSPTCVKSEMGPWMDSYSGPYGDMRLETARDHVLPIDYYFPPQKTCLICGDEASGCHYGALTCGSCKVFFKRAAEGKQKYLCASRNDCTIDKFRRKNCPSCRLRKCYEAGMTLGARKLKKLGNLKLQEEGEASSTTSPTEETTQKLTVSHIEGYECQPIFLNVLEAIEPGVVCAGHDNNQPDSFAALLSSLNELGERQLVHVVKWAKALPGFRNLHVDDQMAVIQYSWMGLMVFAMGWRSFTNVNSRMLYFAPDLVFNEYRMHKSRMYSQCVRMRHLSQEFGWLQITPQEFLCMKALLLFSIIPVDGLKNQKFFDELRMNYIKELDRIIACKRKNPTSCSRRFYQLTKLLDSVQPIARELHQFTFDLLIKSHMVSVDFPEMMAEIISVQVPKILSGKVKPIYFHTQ
human Adenosine A1 Receptor (AdoRA1), ADORA1 (gene 134), sequence (P30542 whole entry, looked up): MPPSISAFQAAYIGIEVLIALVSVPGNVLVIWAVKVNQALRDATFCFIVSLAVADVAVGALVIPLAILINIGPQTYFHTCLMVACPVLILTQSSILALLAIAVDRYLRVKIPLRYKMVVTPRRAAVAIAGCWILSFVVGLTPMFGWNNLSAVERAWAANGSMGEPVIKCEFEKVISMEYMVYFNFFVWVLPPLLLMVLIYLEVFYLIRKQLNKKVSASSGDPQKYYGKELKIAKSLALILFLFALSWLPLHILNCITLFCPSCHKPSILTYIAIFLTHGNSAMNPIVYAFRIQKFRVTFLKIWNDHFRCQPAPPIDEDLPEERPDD

For the molecule `Cc1ccc(S(=O)(=O)C(I)I)cc1`, the molecule was called inactive in assay [1]. Moreover, the AC50 in assay [2] is 33.2 µM (active); in assay [3], 6.43 µM (active); in assay [4] it was 23.2 µM (active); in [5], 7.18 µM (active).
With `CCN(CC)c1ccc(C=O)cc1`, the AC50 in [6] is 4.65 µM (active). For the same molecule, the result in [7], in assay [4] and in assay [5] was inactive.
Take `Oc1ccc2c(c1)CCC2`: the molecule was classed as inactive in assay [3] and in assay [6].
`Cc1cccc(C)n1`: the outcome in [7] was inactive.
For `Oc1ccc(C2(c3ccc(O)c(C4CCCCC4)c3)CCCCC2)cc1C1CCCCC1`, the outcome in assay [3] and in [10] was inactive. Besides, the figures for the AC50 in assay [8], in [9] and in assay [7] were 8.57 µM (active), 16.2 µM (active) and 17.3 µM (active), respectively.
Regarding `CCCCCCCCn1sc(Cl)c(Cl)c1=O`, the outcome in assay [11] was inactive. Also, the AC50 in [12] was 16.5 µM (active); in assay [7], 8.39 µM (active); in assay [13], 12.7 µM (active).
Take `O=C1OC(=O)c2ccc3c4c(ccc1c24)C(=O)OC3=O`: the call in assay [9] and in assay [10] was inactive.
On to `c1ccc(C[P+](c2ccccc2)(c2ccccc2)c2ccccc2)cc1`, for which the AC50 in assay [1] was 1.98 µM (active); in [8] it was 1.22 µM (active); in assay [7] it was 1.09 µM (active); in [14], 17.8 µM (active); in assay [15] it was 25 µM (active); in [10], 5.54 µM (active). For the same molecule, the AC50 in [16] was 4.8 µM (active). For the same molecule, the molecule was called inactive in assay [3] and in [6].
As to `O=C1c2ccccc2C(=O)c2c(Cl)cccc21`, the AC50 in assay [2] is 13.3 µM (active); in assay [17], 2.06 µM (active).
On to `OCCC(O)CO` (stereo not given), for which, in assay [3], the AC50 is 37.4 µM (active).
For `O=C1C=CC(=O)N1c1ccc(Cc2ccc(N3C(=O)C=CC3=O)cc2)cc1`, the AC50 was 25 µM (active) in assay [3] and 28.4 µM (active) in [9]. The call in assay [13] was inactive.
For `CCCCCCCCCCCCCC[P+](CCCC)(CCCC)CCCC`, the AC50 in [11] was 6.26 µM (active); in [18] it was 1.02 µM (active); in assay [12] it was 6.46 µM (active); in assay [7] it was 1.07 µM (active); in assay [4] it was 3.52 µM (active); in [5] it was 12.2 µM (active). In assay [13], the AC50 was 38.3 µM (active).
Take `CCN(CC)c1ccc2c(c1)Oc1cc(N(CC)CC)ccc1C21OC(=O)c2ccccc21`: the molecule was called inactive in assay [6], in assay [10] and in [4]. Moreover, the AC50 in assay [15] is 3.48 µM (active).
For the molecule `CCN(CC)c1ccc(C=O)c(O)c1`, the result in assay [3], in assay [6], in assay [7], in assay [4] and in [5] was inactive. Moreover, the AC50 in [17] was 3.82 µM (active).
